Hits are enriched below; roughly 4.2% of the tested compounds scored in any of these assays.
NALP1 inh – NALP1 inflammasome inhibitors in reconstituted yeast, colorimetric, S. cerevisiae, triplicate retest | inhibition, % at 10 µM | AID 2071, 2009 | 0.61% of 280,000 active | S. cerevisiae NALP1/ASC/caspase-1 growth, X-gal OD620, 72 h; in the data active means inhibition mostly above about 24%, no sharp cut-off; inactive means mostly below about 32%
tim23-1 inh – growth inhibitors of tim23-1 mutant yeast, primary screen, luminescence, uHTS | S. cerevisiae tim23-1 growth, BacTiter-Glo luminescence, 24 h | 1.3% of 330,000 active | inhibition, % at 20 µM;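 active means growth inhibition of the mutant yeast at or above 50%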;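 further: temperature-sensitive mutant grown at 25 °C; plate controls were DMSO-treated mutant yeast for no effect and medium wells lacking yeast for full effect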
TIM10 inh – growth inhibitors of isogenic TIM10 control yeast, primary screen, counter-screen for tim10-1 yeast inhibitor project, luminescence, uHTS | S. cerevisiae TIM10 strain growth, BacTiter-Glo luminescence, 24 h | 1.4% of 330,000 active | AID 463195, 2010 | inhibition, % at 10 µM;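 active means inhibition of 40% or more at the single tested concentration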;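 further: wild-type TIM10 isogenic control strain grown at permissive 25 °C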
PfHsp90 yeast 2 – growth inhibition of PfHsp90-expressing yeast, primary screen, antimalarial PfHsp90 inhibitor project, S. cerevisiae, BacTiter-Glo luminescence, single point, set 2; AID 504621, 2011; inhibition, % at 9.4 µM; 0.32% of 310,000 active; BacTiter-Glo ATP, 48 h; yeast lacking PDR1 and PDR3 efflux regulators;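 active means every replicate shows inhibition above about 80%, whatever the replicate mean, limit read from the data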;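 further: 0% = DMSO neutral controls and 100% = 20 µM radicicol positive controls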
tim10-1 inh – growth inhibitors of tim10-1 mutant yeast, primary screen, luminescence, uHTS; S. cerevisiae tim10-1 ts strain growth, BacTiter-Glo, 24 h; inhibition, % at 20 µM; 2.2% of 330,000 active;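 active means inhibition of at least 40%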;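 further: mutant grown at 25 °C; 0% = DMSO wells with yeast and 100% = wells holding no yeast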
NALP3 yeast inh – NALP3 inflammasome inhibitors in reconstituted yeast, primary screen, luminescence, uHTS. Yeast reconstituted NLRP3/ASC/caspase-1, beta-gal luminescence, 24 h. inhibition, % at 10 µM. 0.39% of 330,000 active;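 active means inhibition of 50% or more; inactive means inhibition below 50%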;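 further: plate controls were induced DMSO wells for no effect and uninduced yeast grown without galactose for full effect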
tim10-1 confirm – growth inhibitors of tim10-1 mutant yeast, confirmation, single concentration, luminescence, S. cerevisiae. S. cerevisiae tim10-1 ts strain growth, BacTiter-Glo, 24 h. 56% of 7,400 active. AID 463213, 2010. shares compounds with tim10-1 inh. inhibition, % at 20 µM;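 active means inhibition of yeast growth at or above a set limit in either of two repeat tests at 20 µM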;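 further: tim10-1 mutant grown at permissive 25 °C to find synthetic lethal compounds; 0% = DMSO yeast wells and 100% = medium wells without yeast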
* hit, by the source's call; . = not tested or not shown.

SMILES | NALP1 inh | tim23-1 inh | TIM10 inh | PfHsp90 yeast 2 | tim10-1 inh | NALP3 yeast inh | tim10-1 confirm
O=S(=O)(c1ccc2c(c1)OCCO2)N1CCC(O)(c2ccc(Cl)cc2)CC1 | 35* | 35 | 13 | -1 | 49* | 15 | 36*
CCc1ccc(/C=C2/C(=O)N(C)C(=S)N2CC(=O)OC)s1 | 4 | 46 | 39 | -7 | 43* | 8 | 44*
O=C1c2ccccc2C(=O)C1(O)O | . | -11 | 1 | . | -15 | 7 | .
O=C(CCN1CCN(c2ccccc2)CC1)c1ccc(Br)cc1 | -18 | 17 | -10 | -4 | 45* | 11 | 29
CC(=O)c1cc(-c2ccc(F)cc2)n(CCC(=O)Nc2cccnc2)c1C | -3 | 7 | 0 | 12 | 4 | 16 | .
COc1cc(C(=O)OCc2csc(CC(=O)Nc3ccccc3C)n2)ccc1OCC(C)C | . | 12 | 8 | 31 | 22 | 19 | .
O=C(NCc1cccnc1)Nc1ccc(Cl)cc1Cl | 19 | -1 | -10 | 12 | -4 | 17 | .
Cc1nc(SC2CC(=O)N(c3ccccc3)C2=O)n[nH]1 (centres undefined) | -1 | 13 | 8 | 7 | 26 | 13 | .
CCOC(=O)c1cccc(N2CC3CNC(=O)C2(C(=O)OC)N3C)c1 (centres undefined) | . | 13 | 0 | -1 | 5 | 13 | .
Cc1ccc(/C=C2/SC(=S)N(CCC(=O)N3CCOCC3)C2=O)cc1 | 5 | 28 | 9 | -25 | 28 | 21 | .
COc1ccc(-c2nc(CSCC(=O)NC3CCCc4ccccc43)c(C)o2)cc1OC (centres undefined) | -2 | 29 | 21 | 9 | 41* | 2 | 11
CC(=O)N1CCN(c2ccc(NC(=O)C(C)Oc3ccc(Cl)cc3Cl)cc2)CC1 (centres undefined) | -16 | 19 | 24 | -36 | 45* | 21 | 31*
Cc1ccc(/C=c2\sc3nc(-c4ccco4)nn3c2=O)o1 | . | 16 | 7 | -51 | 25 | 31 | .
O=C1S/C(=C\c2ccc(N3CCOCC3)o2)C(=O)N1c1ccccc1 | 46 | 15 | 14 | -127 | 12 | 1 | .
Cc1ccccc1OCc1nc2ccccc2c(=O)n1/N=C/c1cn[nH]c1-c1ccccc1 | 22 | 24 | 25 | 4 | 7 | 23 | .
O=Cc1ccc2cccnc2n1 | 16 | 6 | -5 | . | 16 | -16 | .
CC1CCC(NC(=O)c2cccc(S(=O)(=O)N3CCN(c4ccc(F)cc4)CC3)c2)CC1 (centres undefined) | . | 6 | 13 | . | 14 | 13 | .
COc1ccccc1NC1CCCCC1NS(=O)(=O)c1ccc(C)cc1 (centres undefined) | 7 | 38 | 7 | -40 | 48* | -5 | -9
O=C(NC(=S)Nc1ccccc1O)c1ccc(Cl)cc1Cl | -12 | 43 | 12 | -2 | 43* | 4 | 27
COc1ccc(COCC(O)CN2CCN(S(=O)(=O)c3c(F)cccc3F)CC2)cc1OC (centres undefined) | . | . | . | 22 | . | . | .
Cc1cc(C)cc(OCCCOc2cccc3cccnc23)c1 | 14 | 37 | 27 | 2 | 42* | 33 | 33*
O=C1[C@H]2[C@@H](C(=O)N1c1cc(Cl)cc(Cl)c1)[C@]1(C(=O)Nc3ccccc31)N1CCC[C@@H]21 | -4 | 31 | 13 | 13 | 45* | 14 | 26
Clc1ccc2[nH]c3c(N4CCC5(CC4)OCCO5)ncnc3c2c1 | 7 | 22 | 3 | . | 21 | 20 | .
O=C(Nc1ncc2c(n1)-c1ccccc1CC2)c1ccc(Cl)cc1 | -1 | 46 | 25 | . | 47* | 30 | 37*
O=C(c1cc(COc2ccc(F)cc2Cl)on1)N1CCN(c2cnccn2)CC1 | 7 | 47 | 34 | -11 | 50* | 27 | 47*
COc1ccccc1C1CCN(C(=O)c2ccccc2)CC1 | 4 | 3 | 12 | 0 | 1 | 5 | .
